From PubChem BioAssay
KLK7 zymogen act – proKLK7 zymogen activators, primary screen, biochemical, fluorescence intensity; AID 652039, 2013; 370,000 tested, 0.9% active; activation, % at 7 µM; purified proKLK7, EDANS-DABCYL substrate fluorescence; 100% is mature enzyme control, 0% vehicle;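 active means activation above the mean of all tested compounds plus 3 SD, computed per campaign excluding outliers beyond control limits, cut at about 13% in these data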
ADAM17 inh – ADAM17 inhibitors, primary screen, biochemical, QFRET; Disintegrin and metalloproteinase domain-containing protein 17 (Homo sapiens), P78536; recombinant ADAM17, EDANS/DABCYL FRET peptide cleavage; inhibition, % at 6.95 µM; 370,000 tested, 0.83% active; AID 720648, 2013;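 active means inhibition above the mean of compounds lying between control limits plus 3 SD, set per campaign, cut at about 8.5% in these data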
Target sequence (P78536 215-824 limits assumed): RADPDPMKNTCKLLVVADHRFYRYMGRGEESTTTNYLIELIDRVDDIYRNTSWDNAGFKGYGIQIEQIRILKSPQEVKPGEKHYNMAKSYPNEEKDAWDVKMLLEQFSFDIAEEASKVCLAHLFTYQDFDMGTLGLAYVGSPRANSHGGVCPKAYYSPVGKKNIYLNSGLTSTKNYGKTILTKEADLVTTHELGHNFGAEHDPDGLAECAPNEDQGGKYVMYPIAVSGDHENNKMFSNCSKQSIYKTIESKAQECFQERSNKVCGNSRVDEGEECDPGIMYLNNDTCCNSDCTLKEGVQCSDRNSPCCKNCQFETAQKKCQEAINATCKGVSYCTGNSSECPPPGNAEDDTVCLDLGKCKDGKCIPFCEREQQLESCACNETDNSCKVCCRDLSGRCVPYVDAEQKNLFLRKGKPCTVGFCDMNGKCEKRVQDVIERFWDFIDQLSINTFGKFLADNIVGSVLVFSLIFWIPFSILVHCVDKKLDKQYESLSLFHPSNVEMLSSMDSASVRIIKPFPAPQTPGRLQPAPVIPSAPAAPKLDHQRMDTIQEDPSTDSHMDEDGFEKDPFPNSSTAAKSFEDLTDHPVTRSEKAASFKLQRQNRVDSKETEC
PLC-beta3 inh – human PLC-beta3 inhibitors, primary screen, biochemical, fluorescence; 1-phosphatidylinositol 4,5-bisphosphate phosphodiesterase beta-3 (Homo sapiens), Q01970; inhibition, % at 12.2 µM; AID 720704, 2013; 370,000 tested, 0.18% active; Purified PLC-beta3, fluorogenic substrate; in the data active means inhibition above about 11%
ADAM10 inh – human ADAM10 inhibitors, primary screen, biochemical, QFRET, HTS | 370,000 tested, 0.62% active | recombinant ADAM10, EDANS/DABCYL FRET peptide cleavage, 3 h | inhibition, % at 7 µM | AID 720582, 2013;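 active means inhibition above a per-campaign cutoff equal to the mean of compounds falling between control-based bounds plus 3 SD, cut at about 20% in these data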
PLCg1 inh – PLC-gamma1 enzyme inhibitors, primary screen, biochemical, fluorescence, purified enzyme; 1-phosphatidylinositol 4,5-bisphosphate phosphodiesterase gamma-1 (Homo sapiens), P19174; fluorogenic substrate; inhibition, % at 12.2 µM; 370,000 tested, 0.84% active; AID 720700, 2013; in the data active means inhibition above about 9.5%
ADAM10 ctr – ADAM10 inhibitors, counter-screen for ADAM17 exosite inhibitor project, biochemical, FRET, human ADAM10; 2,900 tested, 47% active; shares compounds with ADAM17 inh; inhibition, % at 6.95 µM; recombinant ADAM10, EDANS/DABCYL FRET peptide cleavage, 3 h;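 active means mean inhibition over the triplicate runs exceeds the activity threshold set in the earlier primary screen, cut at about 20% in these data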
ADAM17 confirm – ADAM17 inhibitors, hit retest, confirmation, biochemical, QFRET peptide cleavage; inhibition, % at 6.95 µM; recombinant ADAM17, EDANS/DABCYL QFRET peptide cleavage; shares compounds with ADAM17 inh; 2,900 tested, 65% active;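 active means mean inhibition across replicates above the hit cutoff set in the primary screen, cut at about 8.5% in these data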
Each line names hits and unclear results; the compound was inactive in the other large screens (follow-up assays come after a bar, where shown); ! = not active in a repeat. Shown are actives, neighbours in structure and some others; about 2.9% of the full set was active somewhere.

CN(C)/C=N/c1ncnc2c1cnn2-c1ccc(C(F)(F)F)cn1	ADAM17 inh 9.2 | ADAM10 ctr inactive | ADAM17 confirm inactive
Cn1nc(SCc2ccccc2)c(=O)n(C(c2ccccc2)c2ccccc2)c1=O	none
CCOC(=O)/C(=N/Nc1ccccc1)c1csc(Nc2ccccc2)n1	ADAM17 inh 11.1 | ADAM10 ctr inactive | ADAM17 confirm inactive
O=C(NCc1ccco1)C1CCCN(S(=O)(=O)Cc2ccccc2)C1 (stereo unspecified)	none
Cc1ccc(C(=O)NCCNc2ccc([N+](=O)[O-])cc2C(F)(F)F)cc1	ADAM17 inh 8.8 | ADAM10 ctr 20 | ADAM17 confirm 12
O=C(NC1CCCCC1)C(c1cccc2ccccc12)n1c(=O)c(-c2ccco2)nc2ccccc21 (stereo unspecified)	none
CCC(C)(C)c1ccc(Oc2ccc(N)cc2)cc1	none
Cc1cc(NCCCOC(C)C)n2c(nc3ccccc32)c1C#N	none
COc1ccc(NS(=O)(=O)c2cc(NC(=O)c3cccs3)ccc2N2CCCC2)cc1	ADAM17 inh 9.1 | ADAM10 ctr inactive | ADAM17 confirm 11.1
Cc1ccc(S(=O)(=O)N(CC(=O)N/N=C\c2cccs2)c2cccc3cccnc23)cc1	none
COC(=O)[C@]12C[C@H](CC(=O)N3CCC(c4ccccc4)CC3)C(=O)N(Cc3ccc4c(c3)OCO4)C1=C[C@H](C(C)C)O[C@@H]2C1CC1	none
CCCOc1ccccc1C(=O)N(Cc1cccs1)C1CCS(=O)(=O)C1 (stereo unspecified)	ADAM17 inh 10, PLC-beta3 inh 12 | ADAM10 ctr inactive | ADAM17 confirm inactive
CCOC(=O)[C@@H]1[C@H]2COc3ccc(Br)cc3[C@H]2N2C(=O)N(c3ccc(C)cc3)C(=O)[C@]12C	ADAM17 inh 8.8 | ADAM10 ctr 33 | ADAM17 confirm 22
Cn1cc(C2NC(=O)c3ccccc3N2)c2ccccc21 (stereo unspecified)	none
Cc1ccc(-c2nn3c(C)nnc3s2)cc1NC(=O)c1cccs1	ADAM17 inh 11.5 | ADAM10 ctr inactive | ADAM17 confirm inactive
Cc1c(Cl)cccc1Nc1nc(N)nc(CSc2nc3ccccc3s2)n1	ADAM17 inh 9.5 | ADAM10 ctr inactive | ADAM17 confirm 11.0
N=C(N)SCc1ccccc1Cl	ADAM17 inh 9.4 | ADAM10 ctr inactive | ADAM17 confirm inactive
CCOC(=O)C1=C(C)NC(C)=C(C(=O)OCC)C1c1ccc([N+](=O)[O-])s1	ADAM17 inh 9.2! | ADAM10 ctr 23.7 | ADAM17 confirm 12.2
CCOC(=O)c1c(NC(=O)C2Cc3ccccc3C(=O)O2)sc2c1CCCC2 (stereo unspecified)	none
Cc1cc(NC(=O)CSc2cc(Cl)ccc2Cl)n(-c2ccccc2)n1	ADAM17 inh 9.2 | ADAM10 ctr inactive | ADAM17 confirm inactive
CCCC(=O)Nc1ccc2c(c1)c1ccccc1n2CC	none
O=C(Nc1ccc2c(c1)OCCO2)C(C1CC1)N1CCN(c2ccc(C(F)(F)F)cn2)CC1 (stereo unspecified)	ADAM17 inh 8.8 | ADAM10 ctr inactive | ADAM17 confirm 11
O=C(COC(=O)c1cccc(NS(=O)(=O)/C=C/c2ccccc2)c1)Nc1ccccc1OC(F)F	ADAM17 inh 9.9 | ADAM10 ctr inactive | ADAM17 confirm 14.6
COCCNC(=O)C(=O)NCC1OCCN1S(=O)(=O)c1ccc(C)cc1 (stereo unspecified)	none
CCOc1cc(S(=O)(=O)n2cc(-c3ccc(F)cc3)c(N)n2)cc(OCC)c1OCC	ADAM17 inh 11 | ADAM10 ctr 31 | ADAM17 confirm 18
